JMJD2A Tudor: JMJD2A Tudor domain (human) inhibition; AlphaScreen JMJD2A-Tudor / H3K4me3 peptide binding; 390,000 compounds, 4.4% hits; AID 504339; Potency, µM (highest dose often 114 µM), inactives show at the highest dose activity change, negative = inhibition, hits mostly inhibitors; O75164; further: on the % scale 0 is the no-effect control and ±100 the full control effect; nearly all actives have a fitted effect of over 50% in size
G9a inh: inhibitors of human histone lysine methyltransferase G9a | 350,000 compounds, 8.8% hits | G9a H3K9 monomethylation, AlphaScreen, 2 h | Potency, µM (series often up to 102 µM), inactives show at the top dose activity, negative = inhibition, most hits filed as inhibitors | Q96KQ7; further: on the % scale 0 is the no-effect control and ±100 the full control effect; nearly all actives have a fitted effect of over 75% in size
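Signal arises when biotinylated H3K9 peptide, once monomethylated, bridges streptavidin donor and antibody-captured acceptor beads. Enzyme at 20 nM was preincubated 15 min with test compounds; peptide 500 nM and SAM 20 uM then reacted for 2 h.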
BAZ2B inh: BAZ2B (human) inhibition. 360,000 compounds, 4.4% hits. Q9UIF8. Potency, µM (doses to about 114 µM), for the others: at the top dose activity change, negative = inhibition, hits mostly inhibitors. AlphaScreen BAZ2B-H3K14Ac peptide displacement; further: on the % scale 0 is the no-effect control and ±100 the full control effect; nearly all actives have a fitted effect of over 60% in size
Target sequence (Q9UIF8 whole entry, looked up): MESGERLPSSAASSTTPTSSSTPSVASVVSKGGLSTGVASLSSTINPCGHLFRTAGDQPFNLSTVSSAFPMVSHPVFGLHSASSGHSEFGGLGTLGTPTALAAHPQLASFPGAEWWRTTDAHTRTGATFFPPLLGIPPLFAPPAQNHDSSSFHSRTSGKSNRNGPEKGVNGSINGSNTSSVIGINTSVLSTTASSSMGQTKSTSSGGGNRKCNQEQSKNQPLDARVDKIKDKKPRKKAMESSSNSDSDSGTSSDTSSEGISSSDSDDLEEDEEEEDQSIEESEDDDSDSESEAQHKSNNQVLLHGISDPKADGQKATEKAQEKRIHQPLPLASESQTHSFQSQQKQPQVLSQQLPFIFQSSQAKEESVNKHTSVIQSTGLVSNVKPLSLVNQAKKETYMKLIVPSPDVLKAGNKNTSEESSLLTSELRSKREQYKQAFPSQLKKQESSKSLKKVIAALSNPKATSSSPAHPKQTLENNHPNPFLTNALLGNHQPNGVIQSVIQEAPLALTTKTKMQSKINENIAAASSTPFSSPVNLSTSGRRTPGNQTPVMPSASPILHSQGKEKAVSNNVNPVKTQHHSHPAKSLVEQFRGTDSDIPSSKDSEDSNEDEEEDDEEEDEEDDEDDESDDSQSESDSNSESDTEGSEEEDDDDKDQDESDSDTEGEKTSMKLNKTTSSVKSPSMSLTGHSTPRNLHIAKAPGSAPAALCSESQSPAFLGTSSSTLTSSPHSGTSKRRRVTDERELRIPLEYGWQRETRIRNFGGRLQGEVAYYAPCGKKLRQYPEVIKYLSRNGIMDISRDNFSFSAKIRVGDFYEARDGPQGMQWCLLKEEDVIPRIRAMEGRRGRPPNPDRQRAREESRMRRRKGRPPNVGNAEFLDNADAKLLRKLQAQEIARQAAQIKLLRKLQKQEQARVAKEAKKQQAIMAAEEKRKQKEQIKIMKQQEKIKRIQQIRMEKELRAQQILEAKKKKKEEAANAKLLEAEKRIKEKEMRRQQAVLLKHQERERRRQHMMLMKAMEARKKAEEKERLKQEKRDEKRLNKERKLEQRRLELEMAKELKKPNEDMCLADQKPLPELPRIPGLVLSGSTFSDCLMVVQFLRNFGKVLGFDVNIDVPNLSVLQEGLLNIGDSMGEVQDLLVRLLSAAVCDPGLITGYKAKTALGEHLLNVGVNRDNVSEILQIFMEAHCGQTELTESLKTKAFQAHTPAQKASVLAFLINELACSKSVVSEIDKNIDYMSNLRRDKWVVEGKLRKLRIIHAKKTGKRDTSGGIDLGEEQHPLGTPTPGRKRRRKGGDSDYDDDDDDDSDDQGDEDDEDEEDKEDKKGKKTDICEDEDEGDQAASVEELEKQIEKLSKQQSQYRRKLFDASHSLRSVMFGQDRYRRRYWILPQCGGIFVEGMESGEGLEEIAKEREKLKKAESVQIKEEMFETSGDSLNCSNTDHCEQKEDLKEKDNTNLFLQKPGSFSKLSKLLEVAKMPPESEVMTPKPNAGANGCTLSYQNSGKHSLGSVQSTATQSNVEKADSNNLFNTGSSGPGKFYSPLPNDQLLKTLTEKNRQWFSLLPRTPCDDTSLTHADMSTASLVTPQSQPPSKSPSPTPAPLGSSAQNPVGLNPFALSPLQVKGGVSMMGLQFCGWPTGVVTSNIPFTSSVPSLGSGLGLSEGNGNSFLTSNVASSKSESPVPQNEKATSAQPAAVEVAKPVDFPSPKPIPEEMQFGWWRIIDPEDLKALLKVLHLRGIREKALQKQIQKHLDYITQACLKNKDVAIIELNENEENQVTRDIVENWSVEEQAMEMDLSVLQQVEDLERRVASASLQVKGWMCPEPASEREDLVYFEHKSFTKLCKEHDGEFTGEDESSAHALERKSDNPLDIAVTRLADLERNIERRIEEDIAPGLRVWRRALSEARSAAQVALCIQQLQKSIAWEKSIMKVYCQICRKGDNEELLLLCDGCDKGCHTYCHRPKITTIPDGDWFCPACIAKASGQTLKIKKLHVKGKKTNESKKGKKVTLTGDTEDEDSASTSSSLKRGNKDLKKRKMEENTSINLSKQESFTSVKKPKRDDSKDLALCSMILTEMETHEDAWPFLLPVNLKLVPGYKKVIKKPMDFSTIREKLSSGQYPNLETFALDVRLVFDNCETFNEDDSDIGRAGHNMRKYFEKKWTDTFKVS
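AlphaScreen displacement of biotin-H3(5-23)K14Ac peptide (50 nM final) from BAZ2B (50 nM final) in PBS pH 7.4, 0.01% Tween-20; complex preformed 30 min RT, then compounds (top 110 uM) 30 min RT, beads 20 min dark.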
Sfp PPTase inh: Sfp phosphopantetheinyl transferase inhibition. Biochemical Sfp PPTase activity, qHTS. 310,000 compounds, 3.5% hits. Q9F4F7. Potency, µM, without a hit: largest response in the series, negative = inhibition, hits mostly inhibitors;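 further: the enzyme is Sfp with the accession as filed and its product quenches rhodamine fluorescence; 0% = enzyme reaction without inhibitor and -100% = no enzyme wells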
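With Hepes-Na pH 7.6 buffer containing 10 mM MgCl2, Sfp (15 nM) modified BHQ-2-YbbR (12.5 uM) using rhodamine-CoA (5 uM). Two reads 30 minutes apart at 525/598 nm yielded each well's rate.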
HP1b chromo inh: HP1-beta chromodomain-methylated histone interaction inhibition; AID 540317; Potency, µM (doses to about 114 µM), for the others: at the highest dose activity change, negative = inhibition, hits mostly inhibitors; AlphaScreen HP1-beta / biotin-H3K9me3 peptide binding; P83916; 390,000 compounds, 0.56% hits; further: nearly all actives have a fitted effect of over 70% in size
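Compound inhibition of the preformed complex between 50 nM HP1-beta and 50 nM biotinylated H3K9me3 peptide was read by AlphaScreen. Buffer was PBS pH 7.4 with 0.01% Tween-20. Incubations ran 30 min at room temperature, with 10 ug/mL donor/acceptor beads.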
L3MBTL1 block: L3MBTL1 (human) inhibition; Potency, µM (doses to about 57.1 µM), without a hit: at the top dose activity, negative = inhibition, actives largely listed as inhibitors; AlphaScreen L3MBTL1–H3K9me1 peptide binding; 230,000 compounds, 0.66% hits; AID 485360; Q9Y468; further: on the % scale 0 is the no-effect control and ±100 the full control effect; nearly all actives have a fitted effect of over 60% in size
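L3MBTL1 (50 nM) pre-complexed 30 min with biotinylated H3(1-15)K9me1 peptide (75 nM), then compounds added for 30 min at room temperature; AlphaScreen streptavidin donor/nickel chelate acceptor beads (10 ug/mL final) read after 30 min dark incubation.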
Starred values were filed as active, the others as inactive; ? = inconclusive; nt = no result shown; ! = not active in a repeat; [ ] = dose if it differs, or a comment. Rows were chosen to be rich in hits. Some 12% of all compounds tested hit in one or more screens of this group. The call rests on the fitted dose curve; in most records, active means well fitted curve in the direction sought with a large enough effect; inconclusive means small, poorly fitted or top-dose-only effect, or another doubt; inactive means no such curve, though single readings can be large; an effect the other way counts as inactive or inconclusive. Potency means the concentration at half of the fitted maximal effect.

SMILES | JMJD2A Tudor | G9a inh | BAZ2B inh | Sfp PPTase inh | HP1b chromo inh | L3MBTL1 block
CC(C)CC(CO)N1CCN(C(=O)c2ccc(Cl)cc2)CCC1=O (stereo unspecified) | -9% | nt | nt | nt | 39% | nt
O=C(O)CC(NCc1ccco1)C(=O)Nc1cccc(O)c1 (stereo unspecified) | 3.2µM* | 50µM* | -37% | ? | -3% | nt
CC(C)COP(=O)(c1ccc(N(C)C)cc1)C(O)c1ccccn1 (stereo unspecified) | 1.3µM* | 3.5µM* | nt | 79µM* | 27% | -2%
CNC(=O)CSc1nnc(COc2ccc([N+](=O)[O-])cc2)n1C | -6% | 19%[59 µM] | 56µM* | -18% | 60% | nt
COc1ccc(CCNC(=O)c2ccc3nc(Cc4ccccc4)oc3c2)cc1OC | -26% | -5%[59 µM] | 1% | nt | 26%[57 µM] | nt
O=C1c2ccccc2C(Nc2ccc3c(c2)OCCO3)N1c1ccc(Cl)cn1 (stereo unspecified) | ? | 45µM* | 40µM* | -3% | ? | nt
CC(=O)C1=C(O)C(=O)N(CCC(=O)O)C1c1ccccc1Cl (stereo unspecified) | 22µM* | 24%[12.7 µM] | ? | 15% | -2% | nt
Cc1cc(N)ccc1-n1c(C)ccc1C | ? | 14µM* | -3% | -9% | -23% | -6%
CN(C)S(=O)(=O)c1cccc(CNCC2COc3ccccc3O2)c1 (stereo unspecified) | 18µM* | 9% | 32µM* | -22% | 50µM* | nt
CCN(CC)CCn1c(=S)[nH]c2ccccc2c1=O | -17% | ? | 13% | 6% | 29% | 5%
COc1ccccc1CCNC(=O)CNC(=O)Cc1cccc2ccccc12 | 3%[57.1 µM] | 5% | -2% | -3% | 19%[57 µM] | nt
COc1ccc(NC(=S)Nc2ccccc2)c(OC)c1 | -14% | 16µM* | -31% | -18% | 0% | 7%
COc1ccc(Br)c(C(=O)N2CCN(S(=O)(=O)c3cccs3)CC2)c1 | -2% | -34% | 89µM* | 8% | 46% | nt
Cc1ccc(NS(=O)(=O)c2cc3c(cc2F)NC(=O)CC3)cc1C | -7% | nt | nt | nt | nt | nt
O=C(CN1CCOCC1)Nc1ccc2c(c1)OCCO2 | 32µM* | 20µM* | 50µM* | ? | ? | 8%
O=C(Nc1cccc(C(F)(F)F)c1)c1cc(-c2ccc3c(c2)OCCO3)on1 | -21% | -4%[59 µM] | -12% | nt | 19% | nt
CCCCC/C=C\C\C=C/C=C/C=C/[C@@H](SCC(N)C(=O)O)[C@@H](O)CCCC(=O)O (stereo partly specified) | nt | nt | nt | -2% | nt | nt
CC1(C)Cc2cccc(OCC(=O)NCCOc3ccccc3)c2O1 | 20µM* | -2%[59 µM] | -15% | 5% | -15% | nt
COCCn1c(=O)c(-c2cccc(C#N)c2)nc2cnc(Oc3ccc(OC)cc3)nc21 | nt | 0%[0.501 µM] | nt | -18% | nt | nt
Cc1ccc(NS(=O)(=O)c2cccc(F)c2)cc1C | -1% | nt | nt | nt | nt | nt
CCCCCCCCCCCCCC[N+](C)(C)C | nt | -1%[12.7 µM] | nt | 11µM* | nt | nt
CC1(C)C(=O)C(c2ccccc2)=C2CN3C(=O)N(CCc4ccccc4)C(=O)C3(Cc3ccc(F)cc3)C=C21 (stereo unspecified) | nt | nt | nt | 21% | nt | nt
O=C(NNc1nc2ccccc2s1)c1ccccc1F | -23% | 6% | ? | 20% | 24% | -24%
O=C(Cn1ncc2c([nH]c3ccccc32)c1=O)N1CCc2ccccc2C1 | -11% | 0%[59 µM] | -10% | 21% | 6% | nt
Cc1ccc(C(C)C)c(OCCn2ccnc2C)c1 | 1.3µM* | 10µM* | 50µM* | -29% | ? | -3%
SMILES | JMJD2A Tudor | G9a inh | BAZ2B inh | Sfp PPTase inh | HP1b chromo inh | L3MBTL1 block
CC(C)(C)c1ccc(C(=O)N2CCNCC2)cc1 | 5% | 8%[12.7 µM] | 2% | -13% | 19% | nt
Oc1cc2c(cc1O)[C@@H](c1ccccc1)CNCC2 | 4% | 8.9µM* | -7% | 20µM* | 29% | -4%
CCn1c(O)c(C=C2N=c3ccccc3=N2)sc1=S | -4% | ? | 0% | 6% | 47% | nt
O=C(NNc1nc2ccccc2s1)C1CC1 | -23% | 28%[12.7 µM] | 2% | 45µM* | 24% | 3%
COC(CC(=O)NNC(=S)Nc1ccccc1)OC | -5% | -35% | -12% | 17% | 39% | 11%
Cc1ccc(Nc2nnc(SCC(=O)c3ccc(O)cc3O)s2)cc1 | -33% | 32µM* | -13% | -5% | -9% | nt
CCn1c(Cn2nnc(-c3ccccc3)n2)nnc1SCC(=O)Nc1ccc(C(C)=O)cc1 | -16% | 18%[12.7 µM] | -4% | -3% | 6% | 3%
Cc1c(NC(=O)c2c(N)sc3c2CCCC3)c(=O)n(-c2ccccc2)n1C | -13% | ? | 10% | 28µM* | 24% | nt
Cc1cc(CNC(=O)CC2C(=O)NCCN2Cc2ccccc2C(F)(F)F)on1 (stereo unspecified) | -1% | 50µM* | -1% | 6% | 48% | -1%
COCCNC(=S)N/N=C/c1c2ccccc2cc2ccccc12 | 16% | 79µM* | 2% | 3% | 93% | nt
O=C1CCCC/C1=C\Nc1ccc(O)cc1 | -24% | 0.89µM* | 0% | 22µM* | 17% | ?
O=C(Nc1ccccc1)c1ccc(-c2ccccc2C(F)(F)F)o1 | 13% | 45µM* | 7% | -20% | 82% | 16%
Cc1ccc(S(=O)(=O)N/N=C/c2ccc(OCC(=O)NC(C)C)cc2)cc1 | -4% | nt | nt | nt | 21% | nt
Cc1ccc(C)c(OCC(=O)Nc2ccncc2)c1 | -2% | 15% | -6% | 9% | 24% | -2%
O=C1CC(C(=O)O)S/C(=N\NC(=O)c2ccccc2)N1 (stereo unspecified) | 1.4µM* | ? | 50µM* | ? | 11% | 12%
CCSc1nnc2c(n1)OC1(CCCC1)Nc1ccccc1-2 | -19% | 35µM* | 5% | 2% | 40% | -4%
O=C(Nc1ncc2c(n1)-c1ccccc1CC2)c1ccc(Cl)cc1 | ? | -5%[0.0925 µM] | 6% | 0% | 11% | 5%
Cc1cccc(C)c1NC(=O)C1(N(Cc2ccco2)C(=O)CC2NC(=O)NC2=O)CCCCC1 (stereo unspecified) | -6% | -3%[12.7 µM] | 4% | 9% | 52% | nt
NC(=O)c1sc2nc3c(c(-c4ccco4)c2c1N)CCC3 | 79µM* | ? | ? | 10µM* | 0% | ?
O=C1C2CCCN2C(c2cccc(Br)c2)N1c1ccc(F)cc1 (stereo unspecified) | -6% | 71µM* | 9% | -21% | 39% | nt
CO/N=C\CC(=O)Nc1ccc(F)cc1 | -14% | 7%[12.7 µM] | 11% | 10% | ? | 1%
CC(=O)c1ccc(OCC(=O)Nc2ccc(N3CCCCC3)cc2)cc1 | ? | -17%[12.7 µM] | 45µM* | nt | ? | -19%

Screens deposited in PubChem by National Center for Advancing Translational Sciences (NCATS).
